Records with an inconclusive call do not appear. Calls of active or inactive are those of the source. Unless noted, calls come from the whole dose curve; as a rule, active = well fitted curve in either direction with a large enough effect (not every such curve was filed as active); inconclusive = small, poorly fitted or top-dose-only effect, or another doubt; inactive = flat fitted curve, though single readings scatter.
How the values were obtained:
[1] = target: Lysosomal acid glucosylceramidase (Homo sapiens) (UniProt P04062); assay: Glucocerebrosidase-p2 (AID 348; in the data active = potency below about 10 µM; note: potency is the fitted concentration of half-maximal effect); conditions: purified GBA, blue fluorogenic substrate, 40 min
Procedure, shortened: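 Normal human glucocerebrosidase (0.2 nM) with blue fluorogenic substrate (80 uM final) in citrate/phosphate pH 5.9 with 10mM sodium taurocholate, 0.01% tween-20; 40 min RT, NaOH/glycine stop; fluorescence Ex 365/Em 440; AC50 from a titration from 0.6 nM upwards.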

[2] = AP1 Signaling Pathway (AID 357); conditions: ME-180 AP-1-bla reporter, EGF-induced, beta-lactamase ratio, 5 h; at 7.69 µM (top of the series) unless noted;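 note: ME-180 reporter cells stimulated with EGF at its EC50 level; % is set by controls: 0 for no effect and ±100 for the full control effect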
Procedure, shortened: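 Cells are seeded overnight, exposed to compound titrations and an EC50 level of EGF for 5 hours at 37 °C, then loaded with CCF4 dye for 2.5 hours. Beta-lactamase activity under the AP-1 element is read as a blue/green ratio.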

[3] = NFAT Signaling Pathway (AID 444); conditions: Jurkat NFAT-bla M1, carbachol, beta-lactamase ratio, 5 h; at 7.69 µM (top of the series) unless noted;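 note: carbachol stimulus at about its EC50 of 1 µM final; % is set by controls: 0 for no effect and ±100 for the full control effect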
Procedure, shortened: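 Read-out: CCF4 FRET ratio (460 nm/530 nm) after 1 h RT dye loading, used for %activity and AC50 from titration series. Cells: Jurkat NFAT-β-lactamase/M1 line, treated with compound plus 1 uM carbachol for 5 h, 37 °C.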

[4] = Stat Signaling Pathway (AID 446); conditions: ME-180 SIE beta-lactamase reporter, IL-6 stimulated, 5 h; at 7.69 µM (top of the series) unless noted;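 note: ME-180 cervical cancer cells given 40 pM IL-6 alongside compound; SIE-controlled beta-lactamase reporter measured as 460/530 nm FRET emission ratio; % is set by controls: 0 for no effect and ±100 for the full control effect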
Procedure, shortened: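 FRET read-out (405 nm excitation, 460/530 nm emission) of a beta-lactamase reporter under a STAT-inducible element in ME-180 cervical carcinoma cells. Cells with compound receive 40 pM IL-6 for 5 h. Values are normalised to AC90 stimulation and AC90 JAK-inhibitor controls.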

[5] = target: Glucocorticoid receptor (Homo sapiens) (UniProt P04150); assay: GR-EFC Redistribution (AID 451; calls by dose curve; note: potency is the fitted concentration of half-maximal effect); conditions: CHO-K1 GR-EFC translocation, beta-gal luminescence, 2 h
Procedure, shortened: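 Translocation of GR-ED fusion to nuclear EA restores b-gal, read by luminescence after 1 h room-temperature detection. Engineered CHO-K1 biosensor cells, 1,000/well, exposed 2 h at 37 C to titrations up to 46 uM final.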

[6] = target: Mitogen-activated protein kinase 10 (Mus musculus) (UniProt Q61831); assay: JNK3 AlphaScreen Assay (AID 530); conditions: JNK3 lysate, c-Jun phosphorylation; series mostly up to 57.1 µM;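 note: kinase came from lysate of stimulated human HepG2 cells; signal reports phosphorylation of biotinylated GST-cJun 1-79 at Ser73 with 10 µM ATP; % is set by controls: 0 for no effect and ±100 for the full control effect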
Procedure, shortened: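 Kinase buffer: 20 mM Tris-HCl pH 7.6, 10 mM MgCl2, 1 mM DTT, 0.1 mM Na3VO4, 0.01% Tween-20; ATP 10 uM. Substrate biotin-GST-cJun(1-79), enzyme from activated HepG2 lysates. Detection by Ser73 phospho-antibody AlphaScreen.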

[7] = target: 3',5'-cyclic-AMP phosphodiesterase 4B (Homo sapiens) (UniProt Q07343); assay: qHTS Assay for Inhibitors of PDE-IV (AID 607; active = well fitted activation curve with a large enough effect in the main read-out, with a control signal flat, not every such curve was filed as active; note: % of control where 0% means no effect); conditions: HEK293 ACTOne CNG channel cells, membrane potential fluorescence; series mostly up to 22.9 µM
Procedure, shortened: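 Cell-based read-out of cAMP via a modified cyclic nucleotide-gated channel and membrane potential dye (535/590 nm) in HEK293 cells expressing PDE4 endogenously. Compounds tested up to 22.9 uM final; 100 uM RO 20-1724 reference.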

[8] = qHTS Assay for Lipid Storage Modulators (AID 1519; calls by dose curve); conditions: Drosophila S3 cells, BODIPY lipid droplet/cell ratio, laser cytometry, cells loaded with oleic acid; for activity change, negative = inhibition: at 57.5 µM (top of the series)
Procedure, shortened: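 Cells seeded at 5,000 per well were treated with compounds over a concentration series and loaded with oleic acid (400 uM, as added). Lipid droplet fluorescence (488 nm excitation, 500-530 nm channel) was read by laser-scanning cytometry and normalized to 20 uM Triacsin C.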

[9] = Primary qHTS for small molecule stabilizers of the endoplasmic reticulum resident proteome: Secreted ER Calcium Modulated Protein (SERCaMP) assay (AID 1508630; active = well fitted curve in the direction sought with a large enough effect; an effect the other way counts as inactive or inconclusive; note: % is set by controls: 0 for no effect and ±100 for the full control effect); conditions: SH-SY5Y GLuc-SERCaMP (Gaussia luciferase released on ER calcium loss) secretion, thapsigargin, luminescence; series mostly up to 38.4 µM
Procedure, shortened: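 The SH-SY5Y reporter protocol was run at 3 concentrations up to 38.3 uM (primary) or 11 concentrations (follow-up): 16 h compound, 100 nM thapsigargin for 4 h, then extracellular luciferase luminescence.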

[10] = target: Glucocorticoid receptor (Homo sapiens) (UniProt P04150); assay: GR-GFP Redistribution (AID 450;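 active = compounds whose dose series gives a full or clear partial fitted curve of increased nuclear translocation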; note: potency is the fitted concentration of half-maximal effect); conditions: U2OS GR-GFP nuclear translocation, laser cytometry, 2 h
[11] = qHTS Assay for Identification of Small Molecule Agonists for Hypoxia Response Element Signaling Pathway (AID 914; active = well fitted activation curve with a large enough effect in the signal ratio, with a control signal flat, not every such curve was filed as active; the % refers to the signal ratio; note: % of control where 0% means no effect); conditions: ME-180 (cervical carcinoma) HRE-bla reporter, beta-lactamase ratio, CoCl2, 17 h; activation: stronger effect = higher value
Procedure, shortened: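 Cells were plated overnight, pin-dosed with compound in a titration series, co-stimulated with EC50 CoCl2 and incubated 17 hours at 37 degrees Celsius. CCF4 substrate was then loaded, and AC50 values came from the 460nm/530nm ratio.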

[12] = Confirmation and Secondary Assay for Modulators of Hemoglobin Beta Chain Splicing at IVS2 705 locus (AID 930; active = well fitted curve in the direction sought with a large enough effect; an effect the other way counts as inactive or inconclusive;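 note: HeLa cells stably expressing the EGFP-705 splicing reporter; GFP fluorescence per well restored by corrected splicing of the IVS2-705 intron in EGFP; % of control where 0% means no effect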); conditions: HeLa EGFP-705 splicing reporter, GFP fluorescence, 48 h; series mostly up to 38.3 µM
Procedure, shortened: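 Splice-correction reporter: EGFP cDNA split by beta-globin intron 2 bearing the 705 mutation, stably in HeLa. Compound incubation 2 days, 37C; fluorescent objects 5-250 µm summed per well.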

[13] = target: Ubiquitin carboxyl-terminal hydrolase 1 (Homo sapiens) (UniProt O94782); assay: Inhibitors of USP1/UAF1: Pilot qHTS (AID 504865; active = well fitted curve in the direction sought with a large enough effect; an effect the other way counts as inactive or inconclusive;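 note: rhodamine fluorescence freed from ubiquitin-rhodamine substrate followed over time; top concentration of the series differs between compounds; % is set by controls: 0 for no effect and ±100 for the full control effect; nearly all actives have a fitted effect of over 35% in size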); conditions: purified USP1/UAF1, Ub-rhodamine cleavage fluorescence; series mostly up to 54.9 µM
Procedure, shortened: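 USP1/UAF1 complex at 1 nM preincubated 15 min at room temperature with compound, then Ub-Rho substrate added at 150 nM final. Fluorescence (480/540 nm) read kinetically in 50 mM HEPES pH 7.8, 0.5 mM EDTA, 1 mM TCEP, 0.1 mg/ml BSA, 0.01% Tween-20.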

[14] = measured here: cell count channel max response
[15] = measured here: lipid channel max response

Chain of Glucocorticoid receptor (Homo sapiens) (P04150 whole entry, looked up, the tested form may be a part): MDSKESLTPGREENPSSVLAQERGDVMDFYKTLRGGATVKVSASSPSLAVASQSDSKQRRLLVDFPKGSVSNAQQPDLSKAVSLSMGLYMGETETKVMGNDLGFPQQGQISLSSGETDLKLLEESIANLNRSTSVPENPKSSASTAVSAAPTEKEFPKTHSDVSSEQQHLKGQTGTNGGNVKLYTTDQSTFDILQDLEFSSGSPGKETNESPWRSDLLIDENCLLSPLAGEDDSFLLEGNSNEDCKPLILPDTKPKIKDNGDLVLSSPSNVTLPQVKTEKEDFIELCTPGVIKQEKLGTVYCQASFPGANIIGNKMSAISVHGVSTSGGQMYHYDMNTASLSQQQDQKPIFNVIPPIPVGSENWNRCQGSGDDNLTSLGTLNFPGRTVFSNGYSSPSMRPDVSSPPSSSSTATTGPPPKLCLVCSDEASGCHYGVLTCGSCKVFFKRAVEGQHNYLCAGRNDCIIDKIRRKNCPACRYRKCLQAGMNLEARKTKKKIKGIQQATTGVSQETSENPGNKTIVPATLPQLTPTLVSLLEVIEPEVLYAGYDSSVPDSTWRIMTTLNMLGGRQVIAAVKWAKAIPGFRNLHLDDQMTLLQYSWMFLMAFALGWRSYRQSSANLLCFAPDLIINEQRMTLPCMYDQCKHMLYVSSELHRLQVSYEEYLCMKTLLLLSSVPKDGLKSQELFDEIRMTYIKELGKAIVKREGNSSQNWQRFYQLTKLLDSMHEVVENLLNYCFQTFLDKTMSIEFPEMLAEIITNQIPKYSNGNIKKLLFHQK
Chain of Lysosomal acid glucosylceramidase (Homo sapiens) (P04062 whole entry, looked up): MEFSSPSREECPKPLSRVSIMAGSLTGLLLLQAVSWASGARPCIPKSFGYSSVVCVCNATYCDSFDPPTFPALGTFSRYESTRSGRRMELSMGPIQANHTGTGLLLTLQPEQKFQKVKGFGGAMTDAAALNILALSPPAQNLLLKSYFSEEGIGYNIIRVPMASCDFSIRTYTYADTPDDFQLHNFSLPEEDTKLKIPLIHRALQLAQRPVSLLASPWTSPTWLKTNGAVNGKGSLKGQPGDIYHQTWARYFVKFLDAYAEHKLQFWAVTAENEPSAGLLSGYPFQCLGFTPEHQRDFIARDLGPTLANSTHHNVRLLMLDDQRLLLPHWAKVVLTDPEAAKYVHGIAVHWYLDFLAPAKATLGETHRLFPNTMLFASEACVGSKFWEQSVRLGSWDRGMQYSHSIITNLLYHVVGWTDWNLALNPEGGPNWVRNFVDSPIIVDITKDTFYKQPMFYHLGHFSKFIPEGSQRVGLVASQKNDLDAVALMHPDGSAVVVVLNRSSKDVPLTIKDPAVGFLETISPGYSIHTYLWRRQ
Chain of 3',5'-cyclic-AMP phosphodiesterase 4B (Homo sapiens) (Q07343 whole entry, looked up): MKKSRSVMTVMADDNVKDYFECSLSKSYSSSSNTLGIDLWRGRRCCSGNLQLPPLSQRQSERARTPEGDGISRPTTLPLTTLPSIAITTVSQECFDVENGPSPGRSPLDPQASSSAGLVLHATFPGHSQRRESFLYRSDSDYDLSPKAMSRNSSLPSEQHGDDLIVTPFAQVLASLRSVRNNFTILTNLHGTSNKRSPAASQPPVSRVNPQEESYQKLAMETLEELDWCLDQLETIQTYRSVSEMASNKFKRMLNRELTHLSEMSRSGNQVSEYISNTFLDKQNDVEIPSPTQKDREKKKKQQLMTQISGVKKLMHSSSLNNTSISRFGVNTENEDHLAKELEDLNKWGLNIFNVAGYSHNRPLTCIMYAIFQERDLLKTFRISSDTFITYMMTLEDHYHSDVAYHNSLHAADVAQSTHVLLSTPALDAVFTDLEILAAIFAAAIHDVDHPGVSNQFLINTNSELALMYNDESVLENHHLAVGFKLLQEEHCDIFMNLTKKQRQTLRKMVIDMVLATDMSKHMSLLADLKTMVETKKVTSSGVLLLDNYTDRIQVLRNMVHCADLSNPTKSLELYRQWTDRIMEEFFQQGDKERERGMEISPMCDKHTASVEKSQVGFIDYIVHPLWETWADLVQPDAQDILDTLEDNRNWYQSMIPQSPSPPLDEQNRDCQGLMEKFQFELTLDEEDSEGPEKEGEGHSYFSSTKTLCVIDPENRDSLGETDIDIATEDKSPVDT
Chain of Ubiquitin carboxyl-terminal hydrolase 1 (Homo sapiens) (O94782 whole entry, looked up): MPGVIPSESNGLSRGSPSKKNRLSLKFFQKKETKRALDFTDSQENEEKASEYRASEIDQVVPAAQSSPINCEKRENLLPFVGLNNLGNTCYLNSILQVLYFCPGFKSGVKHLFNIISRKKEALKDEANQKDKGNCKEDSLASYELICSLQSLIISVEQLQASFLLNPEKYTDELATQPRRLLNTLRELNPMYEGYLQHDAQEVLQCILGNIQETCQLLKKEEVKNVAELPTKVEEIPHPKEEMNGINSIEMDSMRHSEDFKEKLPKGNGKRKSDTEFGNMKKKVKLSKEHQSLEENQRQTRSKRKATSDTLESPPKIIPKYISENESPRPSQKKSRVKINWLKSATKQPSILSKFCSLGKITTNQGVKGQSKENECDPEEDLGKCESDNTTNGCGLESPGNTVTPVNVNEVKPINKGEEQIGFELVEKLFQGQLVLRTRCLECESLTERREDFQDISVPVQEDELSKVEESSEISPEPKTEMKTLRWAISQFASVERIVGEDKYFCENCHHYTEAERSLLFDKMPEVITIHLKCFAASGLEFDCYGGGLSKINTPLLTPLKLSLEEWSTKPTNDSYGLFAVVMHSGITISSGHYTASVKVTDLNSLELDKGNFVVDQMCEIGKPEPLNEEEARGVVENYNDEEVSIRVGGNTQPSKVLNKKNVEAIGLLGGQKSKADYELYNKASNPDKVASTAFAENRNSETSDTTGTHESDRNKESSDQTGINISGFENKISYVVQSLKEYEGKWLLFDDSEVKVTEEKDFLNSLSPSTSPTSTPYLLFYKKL

SMILES | Potency [1] | activity change, negative = inhibition [2] | activity change, negative = inhibition [3] | activity, negative = inhibition [4] | Potency [5] | Potency [6] | Potency [7] | activity change, negative = inhibition [8] | max response [8, 14] [%] | max response [8, 15] [%] | outcome [9] | Potency [10] | activation [11] | outcome [12] | Potency [13]
CC(=O)N1CCC[C@@]2(CCN(C(c3ccccc3)c3ccccc3)C2)C1 | > 11.4 µM (inactive) | -0.322% (inactive) | 3.9% (inactive) | -10.9% (inactive) | > 46 µM (inactive) | inactive | inactive | -4.88% (inactive) | -3.73 | -8.87 | inactive |  |  |  | 
CC(C)NC(=O)N1CC[C@@]2(CCCN(C(=O)c3cnccn3)C2)C1 | > 11.4 µM (inactive) | 7.64% (inactive) | 11.4% (inactive) | 4.04% (inactive) | > 46 µM (inactive) | inactive | inactive | 3.99% (inactive) | -1.16 | 5.89 | inactive |  |  |  | 
COCC(=O)N1CCC2(CC1)CCN(C(=O)NC(C)C)CC2 | > 11.4 µM (inactive) | -2.26% (inactive) | 0.244% (inactive) | 6.66% (inactive) | > 46 µM (inactive) | inactive | inactive | 0.579% (inactive) | 13.2 | 16.2 | inactive |  |  |  | 
O=C(c1cc(C(F)(F)F)cc(C(F)(F)F)c1)N1CCC2(CC1)CCN(c1ccccc1)CC2 | > 11.4 µM (inactive) | 24.2% (inactive) | -4.75% (inactive) | -7.04% (inactive) | > 46 µM (inactive) |  |  | -9.68% (inactive) | 10.5 | 0.292 | inactive |  |  |  | 
COc1cccc(-c2cc(NCc3cccc(C)c3)ncn2)c1 | > 11.4 µM (inactive) | -1.98% (inactive) | -3.2% (inactive) | -11.9% (inactive) | > 46 µM (inactive) | inactive |  | -15.5% (inactive) | 8.52 | -6.01 | inactive |  |  |  | 
O=C(Nc1cccc(F)c1)N1CC[C@@]2(CCCN(C(=O)c3ccncc3)C2)C1 | > 11.4 µM (inactive) | -4.21% (inactive) | 9.18% (inactive) | -6.29% (inactive) | > 46 µM (inactive) | inactive | inactive | 5.32% (inactive) | 15.8 | 23.2 | inactive |  |  |  | 
COc1ccccc1CNc1ncncc1-c1ccccc1CN(C)C | > 11.4 µM (inactive) | -14.2% (inactive) | -25.5% (inactive) | 6.72% (inactive) | > 46 µM (inactive) | inactive | inactive | 5.27% (inactive) | 12.7 | 17.5 | inactive | > 46 µM (inactive) | -9.29% (inactive) | inactive | inactive
O=C(c1ccncc1)N1CCC2(CCCN(c3ccccc3)C2)CC1 | > 11.4 µM (inactive) | -3.67% (inactive) | 3.61% (inactive) | -3.54% (inactive) | > 46 µM (inactive) | inactive | inactive | 6.76% (inactive) | 7.52 | 17.5 | inactive |  |  |  | 
CCNc1ncc2ncc(=O)n(C)c2n1 | > 11.4 µM (inactive) | 3.09% (inactive) | -4.43% (inactive) | -6.09% (inactive) | > 46 µM (inactive) | inactive | inactive | 5.71% (inactive) | 10.2 | 17.6 | inactive | > 9.22 µM (inactive) |  |  | 
COCC(=O)N1CCC2(CCCN(c3ccc(-c4ccccc4)cc3)C2)CC1 | > 11.4 µM (inactive) | -7.31% (inactive) | 3.92% (inactive) | -7.13% (inactive) | > 46 µM (inactive) | inactive | inactive | -5.34% (inactive) | 18.5 | 14.9 | inactive |  |  |  | 
Cc1noc(C)c1C(=O)N1CCC[C@@]2(CCN(C(c3ccccc3)c3ccccc3)C2)C1 | > 11.4 µM (inactive) | -7.96% (inactive) | -12.7% (inactive) | -6.89% (inactive) | > 46 µM (inactive) | inactive | inactive | 2.35% (inactive) | 12.4 | 16.6 | inactive |  |  |  | 
Cc1ccccc1-c1cc(-n2ccnc2)ncn1 | > 11.4 µM (inactive) | -7.76% (inactive) | -6.87% (inactive) | 15.7% (inactive) | > 46 µM (inactive) | inactive | inactive | 9.66% (inactive) | 7.52 | 17.5 | inactive | > 46 µM (inactive) |  |  | inactive
Cc1noc(C)c1C(=O)N1CCC2(CC1)CN(Cc1cc(C(F)(F)F)cc(C(F)(F)F)c1)C2 | > 11.4 µM (inactive) | -7.95% (inactive) | -16.8% (inactive) | -3.94% (inactive) | > 46 µM (inactive) | inactive | inactive | -4.32% (inactive) | -1.83 | -4.57 | inactive |  |  |  | 
COc1ccc(NC(=O)N2CC[C@@]3(CCCN(C(=O)c4ccco4)C3)C2)cc1 | > 11.4 µM (inactive) | -13.2% (inactive) | -7.9% (inactive) | 13.8% (inactive) | > 46 µM (inactive) | inactive | inactive | 2.86% (inactive) | 9.78 | 12.5 | inactive |  |  |  | 
COc1ccc(C(=O)N2CCC[C@@]3(CCN(Cc4ccncc4)C3)C2)cc1 | > 11.4 µM (inactive) | -9.73% (inactive) | 4.96% (inactive) | 2.52% (inactive) | > 46 µM (inactive) | inactive | inactive | 5.81% (inactive) | 16.4 | 25.6 | inactive |  |  |  | 

Source: PubChem BioAssay (NCATS)
